# From ChEMBL document CHEMBL3988442, “University of Dundee, Small-Polar-MMV Screening Library” (2021)
# Values joined by “and” are separate entries in the source; they are usually repeats but may differ in a detail not shown here. Equal entries are not always repeated. In all, about 34,000 compounds went through this assay and about 290 (0.85%) showed an effect of 50% or more. The sample as a whole holds a higher share of strong results than the screen did.
# Test system: Plasmodium falciparum
# Test: Plasmodium falciparum sporozoite viability assay
# Assay type: functional, organism-based
# Parameters: scale not given: in the data most compounds retested in dose-response had high values
compound,measurement,setting,value
O=C(c1ccsc1)N1CCN2C[C@H](OCc3ccccn3)C[C@H]2C1,Percent Effect,,1.117%
CCc1nc(CNC(C)Cn2cccn2)cs1 (configuration not stated),Percent Effect,,4.8%
O=C(O)C(F)(F)F.O=C(O)C(F)(F)F.c1cnc(N2CC3(CCN(Cc4ccncc4)C3)C2)nc1,Percent Effect,,-6.54%
Cc1nc(O)cc(CN2CC=C(c3cnn(C(C)(C)C)c3)CC2)n1,Percent Effect,10 mM as filed; unlikely as a test dose,-34.41% and -32.55%
CC(C)(C)n1cc(C2=CCN(CCNC(N)=O)CC2)cn1,Percent Effect,10 mM as filed; unlikely as a test dose,-28.2% and -25.06%
CC(C)(C)n1cc(C2=CCN(CCc3ccccc3)CC2)cn1,Percent Effect,10 mM as filed; unlikely as a test dose,84.88% and 75.7% and 89.28%
COCCN1CCOCC12CCN(C(=O)c1ccncc1)CC2.O=C(O)C(F)(F)F,Percent Effect,,-4.875%
CNC(=O)[C@@H]1CN(Cc2ccccc2)C[C@H]1C(=O)c1ccc(F)cc1,Percent Effect,,12.45%
Cl.FC(F)(F)c1nc(C2CCCNC2)no1 (configuration not stated),Percent Effect,,6.016%
Cc1cc(O)nc(C2CCCNC2)n1.Cl (configuration not stated),Percent Effect,,1.062%
CC(C)(C)n1cc(C2=CCN(CCN3CCCCCC3)CC2)cn1,Percent Effect,10 mM as filed; unlikely as a test dose,-30.5% and -32%
CC(C)(C)n1cc(C2=CCN(CCNC(=O)c3ccccc3)CC2)cn1,Percent Effect,10 mM as filed; unlikely as a test dose,-11.67% and -1.893%
O=C(O)C(F)(F)F.O=C(O)C(F)(F)F.c1cncc(N2CCOCC3(CN(Cc4cccs4)CCO3)C2)c1 (configuration not stated),Percent Effect,,7.302%
CC(C)(C)n1cc(C2=CCN(CCc3ccccn3)CC2)cn1,Percent Effect,10 mM as filed; unlikely as a test dose,78.88% and 77.42%
O=C(O)C(F)(F)F.O=C(O)C(F)(F)F.c1cncc(OC[C@@]23CCC[C@@H]2CN(C2CCOCC2)C3)c1,Percent Effect,,9.846%
c1cnc(Nc2ccc(C3CCCCN3)cn2)cn1 (configuration not stated),Percent Effect,10 mM as filed; unlikely as a test dose,-2.241% and -0.3197% and -12.37%
Cc1cc(C)nc(C2CCCNC2)n1.Cl.Cl (configuration not stated),Percent Effect,,16.42%
CCS(=O)(=O)N1CCN(CC2CC2)c2ncccc2C1,Percent Effect,,11.27%
Cc1cccc(Nc2ccc(C3CCCCN3)cn2)n1 (configuration not stated),Percent Effect,10 mM as filed; unlikely as a test dose,97.8% and 85.07% and 40.73%
O=C(Cc1ccccn1)N1CCN2C[C@H](OCCN3CCCC3)C[C@H]2C1.O=C(O)C(F)(F)F.O=C(O)C(F)(F)F.O=C(O)C(F)(F)F,Percent Effect,,-8.505%
O=C(O)C(F)(F)F.O=C(O)C(F)(F)F.O=S(=O)(C1CC1)N1CCC2(CC1)CN(Cc1ccccn1)CCO2,Percent Effect,,0.5199%
O=C(O)C(F)(F)F.O=C(O)C(F)(F)F.c1cncc(COCC2CC[C@H]3[C@H]2OCCN3Cc2ccoc2)c1 (some centres not stated),Percent Effect,,12.08%
